# Compound activity from PubChem.
# This is a sample that favours compounds with a hit; in the whole collection about 19% have one here.
# SW480 rerep: inducers of DNA re-replication in SW480 colon cancer cells | Potency, µM (highest dose often 46.1 µM), for the others: top-dose re-replication activation, most hits filed as activators | actives 1.8% (n = 340,000) | SW480 DNA re-replication, Hoechst DNA content imaging, 48 h | AID 624297; also: potency is read from the fitted curve at half-maximal effect; % of control where 0% means no effect; nearly all actives have a fitted effect of over 55% in size
#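 Treated cells incubate 48 hr (37 C, 5% CO2), are stained 40 min with Hoechst, and nuclear fluorescence is enumerated; a rise in nuclei with high DNA signal marks re-replication.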
# BCR signal inh: inhibitors of chronic active B-cell receptor signaling; ABC-DLBCL IkBa-CBG/CBR reporter, luminescence ratio, 4 h; Potency, µM (highest dose often 46.1 µM), inactives show at the highest dose activity change, negative = inhibition, hits mostly inhibitors; actives 0.05% (n = 340,000); active = well fitted inhibition curve with a large enough effect in the signal ratio, with a control signal flat, not every such curve was filed as active; inconclusive = small, poorly fitted or top-dose-only effect, or effect the other way, or a change in a side signal; the % refers to the signal ratio;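 also: potency is read from the fitted curve at half-maximal effect; plate controls were basal doxycycline-induced cells for no effect and cells given 10 µM MG132 for full effect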
#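 Compounds up to 46 uM were incubated four hours with TMD8 cells whose green CBG68 luciferase is fused to IkappaBalpha; red CBR luminescence normalised the signal, and concentration-effect curves were fitted to fusion, red and ratio data.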
# DT40 TDP1 CPT: growth inhibition of DT40 Tdp1-/-;hTDP1 cells with camptothecin (screen for TDP1 inhibitors); chicken DT40 Tdp1-/-;hTDP1 cells + 20 nM CPT, ATP luminescence, 48 h; Potency, µM (doses to about 46.2 µM), inactives show at the highest dose activity change, negative = growth inhibition, most hits filed as inhibitors; actives 12% (n = 420,000); AID 686979; also: potency is read from the fitted curve at half-maximal effect; % is scaled to controls: 0 for no effect and ±100 for the full control effect; nearly all actives have a fitted effect of over 55% in size
#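 Chicken DT40 Tdp1-/- cells stably complemented with human TDP1 were seeded at 400 cells/well in medium containing 20 nM camptothecin, exposed to pin-transferred compounds, and grown at 37 °C for at least 48 hr. Viability was read as ATP luminescence.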
# IL1B secr inh: inhibitors of inflammasome signaling (IL-1 beta secretion) | THP-1 LPS/ATP IL-1B secretion, AlphaLISA, 16 h; active compounds read low | activity change, % at 57.5 µM | actives 4.7% (n = 360,000); in the data active = activity change below about -50%; inconclusive = mostly about -30% to -49%; also: % is scaled to controls: 0 for no effect and ±100 for the full control effect
#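 Secreted IL-1B measured by AlphaLISA bead assay after 16 h compound exposure of THP-1 cells; compounds (final up to 57.5 uM) added 1 h before LPS (250 ng/mL) and ATP (1.25 mM) stimulation; lower signal means less secretion.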
# MCF10A rerep: induces DNA re-replication in MCF 10a normal breast cells. actives 2.9% (n = 350,000). MCF 10A DNA re-replication, Hoechst nuclear intensity, 48 h. Potency, µM (highest dose often 46.1 µM), for inactives: at the top dose activity, positive = re-replication, hits mostly activators; also: potency is read from the fitted curve at half-maximal effect; % of control where 0% means no effect; nearly all actives have a fitted effect of over 50% in size
# DT40 TDP1 no CPT: qHTS for Inhibitors of human tyrosyl-DNA phosphodiesterase 1 (TDP1): qHTS in cells in absence of CPT; actives 15% (n = 420,000); Potency, µM (highest dose often 46.2 µM), inactives show at the top dose activity change, negative = growth inhibition, most hits filed as inhibitors; DT40 Tdp1-/- hTDP1 cells, no CPT, ATP luminescence, 48 h; also: potency is read from the fitted curve at half-maximal effect; % is scaled to controls: 0 for no effect and ±100 for the full control effect; nearly all actives have a fitted effect of over 55% in size
#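 Cells were dispensed at 400 per well, compounds added by pin tool, plates incubated ≥48 hr at 37 °C, then CellTiter-Glo added for 30 min at room temperature before luminescence reading. Line: DT40 Tdp1-/- complemented with hTDP1; camptothecin omitted.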
# * hit, by the source's call; ? = inconclusive; nt = no result shown; [ ] = dose if it differs, or a comment. Unless noted, calls follow the shape of the dose curve; as a rule, active = well fitted curve in the direction sought with a large enough effect; inconclusive = small, poorly fitted or top-dose-only effect, or another doubt; inactive = no such curve, though single readings can be large; an effect the other way counts as inactive or inconclusive.
SMILES,SW480 rerep,BCR signal inh,DT40 TDP1 CPT,IL1B secr inh,MCF10A rerep,DT40 TDP1 no CPT
Cc1ccc(NC(=O)c2cc(S(=O)(=O)N3CCCCC3)ccc2N2CCOCC2)cc1F,-5.6%,-1.0%,-2.3%,-19.7,5.3%,-26.6%
Oc1c(CN2CCN(c3ccccn3)CC2)cc(Cl)c2cccnc12,7.31µM*,?,4.61µM*,0.8,?,3.66µM*
CC(=O)OC1(C)C=Cc2ccccc2C1=NS(=O)(=O)c1ccccc1 (stereo unspecified),nt,nt,?,33.9,nt,23.1µM*
Cc1cccc(C)c1Nc1ncccc1C(=O)O,nt,nt,-7.6%,nt,nt,-7.8%
CC(C)NCCCOc1ccc(Cl)cc1Br,-1.7%,?,18.4µM*,-13.0,-0.8%,?
Cc1ccc(-c2nc(-c3cc4cccc(OCc5cccc(C)c5)c4oc3=O)no2)cc1,nt,nt,?,nt,nt,9.2µM*
Cc1ccc(C(=O)N2CCN(c3ccc(NC(=O)COc4ccccc4C)cc3)CC2)cc1,3.9%,?,4.11µM*,-64.0*,9.5%,5.17µM*
Cc1ccc2[nH]c3c(c2c1)CN(C(=O)CN1CCCCC1)CC3,-13.3%,3.3%,?,-9.8,?,?
O=C1CSC(=S)N1N=Cc1ccc2c(c1)OCO2,-1.7%,nt,?,-4.1,-1.4%,?
Cc1ccc(-c2onc(C)c2C)cc1S(=O)(=O)NCc1ccco1,nt,nt,23.1µM*,nt,nt,?
COCC(=O)Nc1cc(C(=O)N2CCc3c(Cl)cccc3C2)c2c(c1)nc(-c1ccncc1)n2C,nt,nt,4.2%,nt,nt,2.9%
O=C(COC(=O)c1cccs1)Nc1cccc(S(=O)(=O)N2CCOCC2)c1,-4.8%,-17.9%,0.8%,3.6,-8.5%,1.9%
CCNc1nnc(SCC(=O)N2c3ccccc3NC(=O)CC2C)s1 (stereo unspecified),-9.9%,-0.1%,2.8%,18.4,-3.9%,-12.3%
O=C(CSc1nnc(CNc2ccccc2)o1)c1ccc2c(c1)OCCO2,2.5%,?,?,-67.8*,-3.6%,?
O=C(NCc1ccccc1)c1cc(-c2ccncc2)nc2ccccc12,-7.8%,-1.8%,?,25.8,11.0%,?
NCCNS(=O)(=O)c1cccc2cnccc12,nt,nt,26.6µM*,nt,nt,18.4µM*
Cc1ccc2c(c1)-c1c(cnn1CC(=O)Nc1ccccc1N1CCN(C)CC1)CO2,-3.9%,?,?,-24.5,-7.4%,?
Cc1ccc(NC(=O)CSc2nc3ccccc3n2CC(=O)N2CCC(C)CC2)cc1C,nt,nt,?,nt,nt,18.4µM*
Cc1ccc(Cn2nnnc2CN2CCC(NC(=O)c3ccc(Br)cc3)CC2)cc1,-2.8%,-2.7%,?,-4.5,2.9%,18.4µM*
COc1ccc(CN2CCN(C(c3ccc(F)cc3)c3ccc(F)cc3)CC2)c(OC)c1OC,16.9%,nt,2.59µM*,-23.7,21.1µM*,2.91µM*
CCCCCCC[C@@H](C/C=C/CCC(=O)N(C)C/C(=C/Cl)C/C(=C\C(=O)N1CC(OC)=CC1=O)OC)OC,?,?,2.31µM*,105.9,?,1.84µM*
CCOC(=O)Cc1csc(/N=C/c2c(O)n(-c3ccccc3C(F)(F)F)c(=O)c3ccccc23)n1,-5.3%,8.1%,20.6µM*,32.3,-1.5%,?
O=C(Cc1ccccc1)NCc1ccncc1,2.3%,?,-5.2%,7.9,7.3%,17.2%
COCCCNC(=O)CN1C(=O)/C(=C\c2ccc(C)cc2)Sc2ccccc21,5.0%,?,?,0.0,15.4%,?
COc1ccc(C(NC(C)=O)c2ccc3cccnc3c2O)cc1OC (stereo unspecified),nt,nt,6.31µM*,nt,nt,6.31µM*
SMILES,SW480 rerep,BCR signal inh,DT40 TDP1 CPT,IL1B secr inh,MCF10A rerep,DT40 TDP1 no CPT
Cc1ccn2c(Nc3ccccc3C)c(-c3ccc(N4CCOCC4)cc3)nc2c1,nt,nt,18.4µM*,nt,nt,?
CCCCCC(=O)N1C[C@@H](O)[C@H](n2cc(-c3ccc(F)cc3)nn2)C[C@@H]1c1ccccc1,nt,nt,23.1µM*,-15.1,nt,10.3µM*
CCCN1CCN(C(=O)CN2C(=O)COc3ccc(S(=O)(=O)N(CC)CC)cc32)CC1,-1.0%,1.5%,-15.1%,26.9,-0.7%,16.3%
COc1cc(-c2nnc(SCC(=O)N3CCCC3)o2)cc(OC)c1OC,-0.9%,-3.0%,-9.2%,-0.5,-1.1%,-2.4%
CC(C)c1ccc(NC(=O)C[n+]2ccn(C3=C([O-])c4ccccc4C3=O)c2)cc1,-6.9%,9.5%,-1.4%,38.6,9.7%,-26.3%
CCOc1ccc2[nH]c(=O)c(CN(Cc3ccco3)C(=O)c3ccc(Br)cc3)cc2c1,?,-4.1%,?,2.3,16.4µM*,3.26µM*
Cc1cc(NC(=O)OC(C)(C)C)c(-n2nnnc2C(C(=O)c2ccccc2)N2CCOCC2)cc1C (stereo unspecified),nt,nt,-21.7%,16.4,nt,-28.8%
Cc1ccc(C(=O)NCCNC(=O)c2ccco2)cn1,-3.3%,4.4%,1.6%,21.9,-11.4%,7.1%
O=c1c(S(=O)(=O)c2ccccc2)cn(Cc2ccc(F)cc2)c2cc(N3CCCC3)c(F)cc12,nt,nt,-2.0%,nt,nt,-9.4%
CCCCCCCCCCC[C@@H](C[C@@H]1OC(=O)[C@H]1CCCCCC)OC(=O)[C@H](CC(C)C)NC=O,-35.1%,3.0%,?,-17.4,-6.6%,18.4µM*
O=C(c1ccc(-c2ccccc2Cl)o1)N1CCCCCCC1,0.3%,nt,?,?,?,23.1µM*
COc1ccc(CC(=O)NC2CCN(Cc3nnnn3C(C)(C)C)CC2)cc1OC,1.3%,-2.0%,-4.7%,0.0,1.9%,-2.5%
CCN(CC(=O)Nc1ccc(NC(C)=O)cc1)C(=O)/C=C/c1cn(-c2ccccc2)nc1-c1ccc(C)cc1,-1.5%,-0.2%,?,?,-3.6%,20.6µM*
OC(CN1CCCC1)Cn1ccc2ccccc21 (stereo unspecified),-22.3%,7.2%,-3.3%,-7.8,-2.2%,-16.3%
Cn1c(O)c(N=NC(=O)c2ccco2)c2ccccc21,31.1%,-4.2%,-0.3%,-23.5,?,14.6µM*
O=C(NCc1ccccc1CN1CCCC1)c1ccc(Cl)c(S(=O)(=O)N2CCCC2)c1,?,0.0%,?,-22.8,?,?
CCOC(=O)C1=C(C)NC(C)=C(C(=O)OCC)C1C(=O)OCC(=O)N1c2ccccc2CC1C (stereo unspecified),7.7%,?,?,?,6.6%,18.4µM*
O=C(Cn1ccc(NC(=O)OCc2ccccc2)nc1=O)NCCc1c[nH]c2ccccc12,-4.7%,-2.2%,?,3.8,-2.0%,?
CC1CC(C)CN(S(=O)(=O)c2ccc(C(=O)N(c3ccccn3)C3CCCCC3)cc2)C1 (stereo unspecified),-2.2%,?,?,-13.6,10.5%,16.4µM*
